{
  "source": "PubChem BioAssay (Tox21)",
  "note": "Results filed as inconclusive are left out. Calls of active or inactive are those of the source. The call rests on the fitted dose curve. On the % scale 0 is the no-effect control and ±100 the full control effect.",
  "data": [
    {"experiment": "qHTS assay for small molecule agonists of the p53 signaling pathway (AID 651631); further: nearly all actives have a fitted effect of over 15% in size", "conditions": "HCT-116 p53RE-bla reporter, beta-lactamase FRET ratio, 16 h; series mostly up to 73.3 µM; activation: at the top concentration", "excerpt": "U.S. Tox21 Program National Center for Advancing Translational Sciences [NCATS] NIH Chemical Genomics Center [NCGC] U.S. Environmental Protection Agency [EPA] National Institutes of Environmental Health Sciences [NIEHS] National Toxicology Program [NTP] U.S. Food and Drug Administration [FDA] Tox21 Assay Overview: p53, a tumor suppressor protein, is activated following cellular insult, including DNA damage and other cellular stresses. The activation of p53 regulates cell fate by inducing DNA repair, cell cycle arrest, apoptosis, or cellular senescence. The activation of p53, therefore, is a good indicator of DNA damage and other cellular stresses. The CellSensor p53RE-bla HCT-116 cell line (Invitrogen) contains a stably integrated beta-lactamase reporter gene under control of the p53 response elements. The activation of the reporter gene under culture conditions can be detected by fluorescence intensity. This cell line was used to screen the Tox21 compound library in a 1536-well plate format and to identify agonists that activate the p53 signaling pathway.\nTox21 Assay Protocol Summary: The p53RE-bla cells were dispensed at 4,000 cells/5 ul/well in 1536-well black wall/clear bottom plates using a Multidrop dispenser. After the assay plates were incubated at a 37 C/5% CO2 incubator for 5 hours, 23 nL of compounds dissolved in DMSO, positive controls or DMSO only was transferred to the assay plate by a pin tool. The plates were incubated at 37 C for 16 hours. After 1 uL of LiveBLAzerTM B/G FRET substrate was added using a Flying Reagent Dispenser, the plates were incubated at room temperature for 2 hours, and fluorescence intensity was measured by an Envision plate reader.", "values": [
      {"smiles": "CC(O)CC(C)(C)O", "note": "(stereo not given)", "outcome": "inactive"},
      {"smiles": "CCNc1cccc(C)c1", "outcome": "inactive"},
      {"smiles": "OCc1cccc(Oc2ccccc2)c1", "outcome": "inactive"},
      {"smiles": "N#Cc1ccccc1", "outcome": "inactive"},
      {"smiles": "CNC(=S)N(C)C", "outcome": "inactive"},
      {"smiles": "O=C(O)c1ccccc1C(=O)O", "activation": "-2.91% [at 95.1 µM] (inactive)"},
      {"smiles": "CN/C(=C\\[N+](=O)[O-])NCCSCc1csc(CN(C)C)n1", "outcome": "inactive"},
      {"smiles": "COC(=O)CCCC(=O)OC", "outcome": "inactive"},
      {"smiles": "CCNc1ccccc1", "activation": "-1.53% (inactive)"},
      {"smiles": "C=C(C)C(=O)OCC(C)C", "outcome": "inactive"},
      {"smiles": "O=C(O)c1ccc(S(=O)(=O)N(Cl)Cl)cc1", "outcome": "inactive"},
      {"smiles": "CC(C)CCCCCCCOC(=O)CCCCC(=O)OCCCCCCCC(C)C", "outcome": "inactive"},
      {"smiles": "CN(C)CCOC(=O)COc1ccc(Cl)cc1", "outcome": "inactive"},
      {"smiles": "CCc1ccccc1CC", "outcome": "inactive"},
      {"smiles": "COC(=O)c1cccnc1", "outcome": "inactive"},
      {"smiles": "COc1ccc(OC)cc1", "outcome": "inactive"},
      {"smiles": "Cc1ccc2ncccc2c1", "outcome": "inactive"},
      {"smiles": "CC(C)(C#N)c1cc(Cn2cncn2)cc(C(C)(C)C#N)c1", "activation": "-2.48% [at 34.7 µM] (inactive)"},
      {"smiles": "COc1ccc(C)cc1N", "activation": "-1.26% (inactive)"},
      {"smiles": "CCCCCCCCCCO", "activation": "1.63% (inactive)"},
      {"smiles": "CCCCCCCCCCN", "outcome": "inactive"},
      {"smiles": "Cc1ccc(C(C)C)c(O)c1", "activation": "-1.9% (inactive)"},
      {"smiles": "c1ccc(Oc2ccccc2)cc1", "outcome": "inactive"},
      {"smiles": "CC(=O)OCCOC(C)=O", "outcome": "inactive"},
      {"smiles": "CC(=O)Oc1ccc(C)cc1", "outcome": "inactive"},
      {"smiles": "C=Cc1ccc(C)cc1", "outcome": "inactive"},
      {"smiles": "CC(=O)CC(C)(C)O", "outcome": "inactive"},
      {"smiles": "CC(=O)CCC=C(C)C", "activation": "2.21% [at 95.1 µM] (inactive)"},
      {"smiles": "CSc1ccc(Cl)cc1", "outcome": "inactive"},
      {"smiles": "O=C(O)Cn1c(=O)n(Cc2ccc(Br)cc2F)c(=O)c2ccc(Cl)cc21", "activation": "-5.01% (inactive)"},
      {"smiles": "CCCCCC(=O)O", "activation": "2.89% (inactive)"},
      {"smiles": "COc1cc(OC)c(C(=O)CCCN2CCCC2)c(OC)c1", "activation": "-1.92% [at 34.7 µM] (inactive)"},
      {"smiles": "O=C(OCC1CCC2OC2C1)C1CCC2OC2C1", "note": "(stereo not given)", "activation": "-1.58% [at 95.1 µM] (inactive)"},
      {"smiles": "CC(C)=CCl", "outcome": "inactive"},
      {"smiles": "CC1(C)S[C@@H]2[C@H](NC(=O)COc3ccccc3)C(=O)N2[C@H]1C(=O)O", "activation": "2.62% (inactive)"},
      {"smiles": "COc1ccc([N+](=O)[O-])cc1N", "outcome": "inactive"},
      {"smiles": "CC(=O)c1ccc(O)cc1", "outcome": "inactive"},
      {"smiles": "CCOCC(=O)O", "outcome": "inactive"},
      {"smiles": "COc1ccccc1OCC(O)CO", "note": "(stereo not given)", "outcome": "inactive"},
      {"smiles": "CC1(C)NC(=O)NC1=O", "outcome": "inactive"}
    ]}
  ]
}
